Here are results for 30 molecules from PubChem BioAssay (NCATS).

The target in experiment [1] is Glutathione peroxidase 1 (Homo sapiens) (UniProt P07203). Nature of the experiment: Primary qHTS Assay for Inhibitors of Recombinant Selenoprotein Glutathione Peroxidase 1 (GPX1) (AID 1845191). Also: nearly all actives have a fitted effect of over 65% in size. Also: potency is read from the fitted curve at half-maximal effect. In a few lines:
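10 nM GPX1 + cpd, 30 min RT; start w/ 1 mM GSH, 0.5 mM cumene hydroperoxide, 0.5 mM NADPH, 100 nM GR, 0.01% BSA; buffer 50 mM Tris-HCl pH 7.5, 2 mM EDTA, 150 mM NaCl; Fl 340/450, 0 & 15 min.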

Experiment [2] deals with Phospholipid hydroperoxide glutathione peroxidase GPX4 (Homo sapiens) (UniProt P36969). The experiment is described as follows: Primary qHTS Assay for Inhibitors of Recombinant Selenoprotein Glutathione Peroxidase 4 (GPX4) (AID 1845192). Also: nearly all actives have a fitted effect of over 65% in size. Also: potency is read from the fitted curve at half-maximal effect. Summed up: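 NADPH consumption, followed by fluorescence at 340/450 nm between 0 and 15 min, reports GPX4 activity via coupled glutathione reductase (100 nM). Enzyme 200 nM was pre-exposed to compound 30 min; 0.5 mM cumene hydroperoxide and 1 mM GSH served as substrates.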

Experiment [3] has as its target Luciferin 4-monooxygenase (Photinus pyralis) (UniProt P08659). Nature of the experiment: Primary firefly luciferase (FLuc) qHTS assay for identification of artifact compounds. (AID 1845220). Also: nearly all actives have a fitted effect of over 60% in size. To be noted: outcome: dose series up to 54.1 µM. In a few lines: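 Compounds sat 15 min at room temperature with 10 uM luciferin and 10 uM ATP (pH 7.6 Tris acetate). Firefly luciferase (10 nM final) was then added, and luminescence was read 5 min later. Data normalized to no-enzyme and DMSO controls were Hill-fitted.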

Experiment [4] is described as follows: Primary fluorescence-based thiol-reactive (MSTI) qHTS assay for identification of artifact compounds. (AID 1845221).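 Also: series mostly up to about 54 µM; thiol-reactive compounds lower the probe fluorescence signal; nearly all actives have a fitted effect of over 65% in size.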 Summed up: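 Thiol-reactive compounds detected by quenching of 4 uM MSTI fluorescence (525/598 nm) after 1 h room-temperature dark incubation in PBS pH 7.4, 2% DMSO. qHTS titration; percent inhibition Hill-fitted against Acetyl-MSTI/MSTI controls.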

Each structure is given as a SMILES string. Values joined by “and” are separate entries in the source; they are usually repeats but may differ in a detail not shown here. Identical values can stand only once. Results filed as inconclusive are left out. Active and inactive are the calls of the source. Calls follow the shape of the dose curve; as a rule, active = well fitted curve in the direction sought with a large enough effect; inconclusive = small, poorly fitted or top-dose-only effect, or another doubt; inactive = no such curve, though single readings can be large; an effect the other way counts as inactive or inconclusive.

Glutathione peroxidase 1 (Homo sapiens), sequence (P07203 whole entry, looked up): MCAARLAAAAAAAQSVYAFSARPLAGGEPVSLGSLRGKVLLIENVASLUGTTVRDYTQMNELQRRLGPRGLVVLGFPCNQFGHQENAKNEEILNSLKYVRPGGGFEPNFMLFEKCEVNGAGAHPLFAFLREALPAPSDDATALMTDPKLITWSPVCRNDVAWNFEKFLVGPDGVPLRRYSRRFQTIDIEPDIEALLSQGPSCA
Phospholipid hydroperoxide glutathione peroxidase GPX4 (Homo sapiens), sequence (P36969 whole entry, looked up): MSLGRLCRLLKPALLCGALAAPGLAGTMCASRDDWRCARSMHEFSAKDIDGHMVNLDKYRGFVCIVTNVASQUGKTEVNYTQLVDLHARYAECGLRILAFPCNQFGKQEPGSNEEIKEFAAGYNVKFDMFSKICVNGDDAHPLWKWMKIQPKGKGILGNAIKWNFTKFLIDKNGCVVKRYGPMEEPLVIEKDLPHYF

Regarding `COC(=O)Nc1nc2ccc(S(=O)c3ccccc3)cc2[nH]1` (configuration not stated), the Potency result in experiment [1] and in experiment [2] was “inactive” each time.
Regarding `Nc1ccc(S(=O)(=O)Nc2ccccn2)cc1`, the Potency result in experiment [1] and in experiment [2] was “inactive” in each case.
In the case of `CC(C)(C)NC(=O)[C@H]1CC[C@H]2[C@@H]3CC[C@H]4NC(=O)C=C[C@]4(C)[C@H]3CC[C@]12C`, the Potency result in experiment [1] and in experiment [2] was “inactive” in each case.
For `CCCCOc1ccc(CC(=O)NO)cc1`, the Potency result in experiment [1] and in experiment [2] was “inactive” each time.
`CN1CCN(c2c(F)cc3c(=O)c(C(=O)O)cn4c3c2OCN4C)CC1`: the Potency result in experiment [1] and in experiment [2] was “inactive” throughout.
For `CCCN[C@H]1CCc2nc(N)sc2C1`, the Potency entry in experiment [1] and in experiment [2] was “inactive” in each case.
For `CO[C@@H]1[C@@H](OC(N)=O)[C@@H](O)[C@H](Oc2ccc3c(O)c(NC(=O)c4ccc(O)c(CC=C(C)C)c4)c(=O)oc3c2C)OC1(C)C`, the Potency result in experiment [1] and in experiment [2] was “inactive” throughout.
As to `C[C@@H]1CN(c2c(F)c(N)c3c(=O)c(C(=O)O)cn(C4CC4)c3c2F)C[C@H](C)N1`, the Potency entry in experiment [1] and in experiment [2] was “inactive” in each case.
For the molecule `Oc1c(Cl)cc(Cl)c2cccnc12`, the Potency entry in experiment [1] and in experiment [2] was “inactive” each time.
As for `CCOCC(O)COc1ccc(NC(=O)CC[S+](C)C)cc1` (configuration not stated), the Potency entry in experiment [1] and in experiment [2] was “inactive” in each case.
Take `CN(Cc1cc(Br)cc(Br)c1N)C1CCCCC1`: the Potency entry in experiment [1] and in experiment [2] was “inactive” in each case.
For the molecule `COc1cc([C@@H]2c3cc4c(cc3[C@H](O)[C@H]3COC(=O)[C@H]23)OCO4)cc(OC)c1OC`, the Potency entry in experiment [1] and in experiment [2] was “inactive” each time.
Take `Cn1nnc2c(C(N)=O)ncn2c1=O`: the Potency result in experiment [1] and in experiment [2] was “inactive” in each case.
Turning to `COc1cnc(NS(=O)(=O)c2ccc(N)cc2)nc1`, the Potency result in experiment [1] and in experiment [2] was “inactive” each time.
Turning to `CC(C)(C#N)c1cc(Cn2cncn2)cc(C(C)(C)C#N)c1`, the Potency result in experiment [1] and in experiment [2] was “inactive” throughout.
Consider `C[C@]12C=CC(=O)C=C1CC[C@@H]1[C@@H]2C(=O)C[C@@]2(C)[C@H]1CC[C@]2(O)C(=O)CO`, for which the Potency result in experiment [1] and in experiment [2] was “inactive” throughout.
As to `C[C@@H](CN1CC(=O)NC(=O)C1)N1CC(=O)NC(=O)C1`, the Potency result in experiment [1] and in experiment [2] was “inactive” each time.
Consider `Cc1ncc([N+](=O)[O-])n1CCO`, for which the Potency result in experiment [1] and in experiment [2] was “inactive” each time.
For `CC(=O)[C@H]1CC[C@H]2[C@@H]3CC=C4C[C@@H](O)CC[C@]4(C)[C@H]3CC[C@]12C`, the Potency entry in experiment [1] and in experiment [2] was “inactive” each time.
In the case of `CCOC(=O)[C@H](CCc1ccccc1)N[C@H]1CCc2ccccc2N(CC(=O)O)C1=O`, the Potency entry in experiment [1] and in experiment [2] was “inactive” each time.
For `CC(=O)CC(c1ccccc1)c1c(O)c2ccccc2oc1=O` (configuration not stated), the Potency entry in experiment [1] and in experiment [2] was “inactive” throughout.
For the molecule `CC(C)OC(=O)OCOP(=O)(CO[C@H](C)Cn1cnc2c(N)ncnc21)OCOC(=O)OC(C)C`, the Potency result in experiment [1] and in experiment [2] was “inactive” each time.
As to `CO[C@@]12[C@H](COC(N)=O)C3=C(C(=O)C(C)=C(N)C3=O)N1C[C@@H]1N[C@@H]12`, the Potency result in experiment [1] and in experiment [2] was “inactive” throughout.
`O=S(=O)(O)CCS`: the Potency entry in experiment [1] and in experiment [2] was “inactive” each time.
Take `CCc1c2c(nc3ccc(OC(=O)N4CCC(N5CCCCC5)CC4)cc13)-c1cc3c(c(=O)n1C2)COC(=O)[C@]3(O)CC`: the Potency is 20.2 µM (active) and 2.05 µM (active) in experiment [1]; 12.6 µM (active) in experiment [2].
In the case of `CCOc1cc(N)c(Cl)cc1C(=O)NCC1CN(Cc2ccc(F)cc2)CCO1` (configuration not stated), the Potency entry in experiment [1] and in experiment [2] was “inactive” in each case.
For the molecule `CNS(=O)(=O)Cc1ccc2[nH]cc(CCN(C)C)c2c1`, the Potency entry in experiment [1] and in experiment [2] was “inactive” each time.
Turning to `COC(=O)Nc1nc2ccc(C(=O)c3ccccc3)cc2[nH]1`, the Potency result in experiment [1] and in experiment [2] was “inactive” throughout.
Regarding `Nc1nc(F)nc2c1ncn2[C@@H]1O[C@H](CO)[C@@H](O)[C@@H]1O`, the Potency entry in experiment [1], in experiment [2] and in experiment [4] was “inactive” in each case. Besides, in experiment [3], the result was inactive.
Consider `CCOC(=O)[C@H](CCc1ccccc1)N[C@H]1CS[C@H](c2cccs2)CN(CC(=O)O)C1=O`, for which the Potency result in experiment [1] and in experiment [2] was “inactive” each time.
